Screening data (PubChem)
A selection: hits, their analogues and other compounds. The true share with any hit is near 21%.
TDP1 cell CPT: DT40-hTDP1 cell growth loss with CPT. chicken DT40 Tdp1-/-;hTDP1 cells + 20 nM CPT, ATP luminescence, 48 h. Potency, µM (top dose mostly 46.2 µM), inactives show top-dose activity change, negative = growth inhibition, usual class: inhibitors. actives 12% (n = 420,000). AID 686979; further: potency means the concentration at half of the fitted maximal effect; nearly all actives have a fitted effect of over 55% in size
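Cell growth measured by CellTiter-Glo luminescence after a minimum 48 h, 37 C compound exposure with 20 nM CPT in Tdp1-knockout DT40 cells stably expressing hTDP1, seeded 400/well; qHTS titration format.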
ELG1 repair inh: blocks ELG1-dependent DNA repair in HEK293T cells | HEK293T ELG1-luciferase reporter, luminescence, 16 h; DNA damage induced by 5-fluorouridine | actives 2.3% (n = 330,000) | AID 504467 | Potency, µM (highest dose often 46.1 µM), for the others: at the highest dose activity change, negative = inhibition, actives largely listed as inhibitors; further: potency means the concentration at half of the fitted maximal effect; nearly all actives have a fitted effect of over 55% in size
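Quantitative HTS, concentration-response format. 2,000 cells/well co-treated with 5-fluorouridine and compound, 16 hr in 5% CO2 at 37 °C; ONE-Glo luminescence read after 30 min.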
IL-1B inflam inh: inhibitors of inflammasome signaling (IL-1 beta secretion); activity change, % at 57.5 µM; THP-1 LPS/ATP IL-1B secretion, AlphaLISA, 16 h; active compounds read low; actives 4.7% (n = 360,000); in the data active means activity change below about -50%; inconclusive means mostly about -30% to -49%
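Secreted IL-1B measured by AlphaLISA bead assay after 16 h compound exposure of THP-1 cells; compounds (final up to 57.5 uM) added 1 h before LPS (250 ng/mL) and ATP (1.25 mM) stimulation; lower signal means less secretion.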
VP16 counter: counter-screen for ROR gamma inhibitors: Gal4-VP16 reporter; Drosophila S2 Gal4-VP16 UAS-luciferase, luminescence, 20 h; Potency, µM (top dose mostly 53.6 µM), for inactives: at the top dose activity, negative = inhibition, actives largely listed as inhibitors; actives 3.5% (n = 310,000); AID 2546;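 further: Gal4-VP16 expression switched on by copper sulfate through the metallothionein promoter; potency means the concentration at half of the fitted maximal effect; nearly all actives have a fitted effect of over 50% in size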
RORgamma inh: ROR gamma (mouse) transcription inhibition; P51450; Drosophila S2 Gal4-RORgamma UAS-luciferase reporter, 20 h; Potency, µM (titrated, usually from 53.6 µM), for inactives: top-dose activity change, negative = inhibition, actives largely listed as inhibitors; actives 5.4% (n = 310,000); AID 2551; further: potency means the concentration at half of the fitted maximal effect; nearly all actives have a fitted effect of over 60% in size
Target sequence (P51450 whole entry, looked up, the tested form may be a part): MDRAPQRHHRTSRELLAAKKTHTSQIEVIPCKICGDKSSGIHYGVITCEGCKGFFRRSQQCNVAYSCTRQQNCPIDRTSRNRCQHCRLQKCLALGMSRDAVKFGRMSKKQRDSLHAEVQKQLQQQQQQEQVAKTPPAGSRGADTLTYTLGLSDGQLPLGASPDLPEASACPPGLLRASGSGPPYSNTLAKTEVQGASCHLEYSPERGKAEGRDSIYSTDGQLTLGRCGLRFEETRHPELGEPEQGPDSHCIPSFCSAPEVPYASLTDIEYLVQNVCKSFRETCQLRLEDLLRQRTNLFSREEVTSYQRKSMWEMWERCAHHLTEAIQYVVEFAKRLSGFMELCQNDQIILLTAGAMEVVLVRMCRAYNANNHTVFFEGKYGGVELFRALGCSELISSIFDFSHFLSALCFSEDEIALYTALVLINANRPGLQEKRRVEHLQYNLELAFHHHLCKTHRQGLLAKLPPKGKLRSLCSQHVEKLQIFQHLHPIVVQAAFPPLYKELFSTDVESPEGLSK
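Schneider cells (Drosophila), stable Gal4 DBD–ROR gamma + UAS-luc; 1 hr cmpd preincubation; Cu2+ induction 700 uM final; 20 hr ambient; luminescence.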
DT40 TDP1 no CPT: qHTS for Inhibitors of human tyrosyl-DNA phosphodiesterase 1 (TDP1): qHTS in cells in absence of CPT; AID 686978, 2013; Potency, µM (highest dose often 46.2 µM), for the others: top-dose activity change, negative = growth inhibition, hits mostly inhibitors; actives 15% (n = 420,000); DT40 Tdp1-/- hTDP1 cells, no CPT, ATP luminescence, 48 h; further: potency means the concentration at half of the fitted maximal effect; nearly all actives have a fitted effect of over 55% in size
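Readout: luminescence from CellTiter-Glo after 30 min in the dark at RT. Cells: DT40 Tdp1-/- with stable hTDP1, 400/well. Exposure: compounds alone, ≥48 hr, 37 °C.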
* hit, by the source's call; ? = inconclusive; . = no result given. Unless noted, the call rests on the fitted dose curve; in most records, active means well fitted curve in the direction sought with a large enough effect; inconclusive means small, poorly fitted or top-dose-only effect, or another doubt; inactive means no such curve, though single readings can be large; an effect the other way counts as inactive or inconclusive. On the % scale 0 is the no-effect control and ±100 the full control effect.

SMILES	TDP1 cell CPT	ELG1 repair inh	IL-1B inflam inh	VP16 counter	RORgamma inh	DT40 TDP1 no CPT
Cc1ccc(CCNC(=O)C2CCN(c3nnc(C)c4c(C)n(-c5ccccc5)nc34)CC2)cc1	?	.	.	.	.	-14.1%
Cc1ccc(NCc2cccn2-c2nnc(N3CCC(C(=O)NCc4ccccc4C)CC3)s2)cc1	?	.	.	.	.	16.4µM*
NS(=O)(=O)c1ccc(CCNC(=O)Cn2c(-c3cccs3)cc3ccccc32)cc1	-29.5%	.	.	.	.	?
CCc1nc2c(OCc3ccc(C(=O)OC)cc3)cccn2c1N(C)C(=O)CC(C)C	?	.	2.1	.	.	?
Cn1cccc1/C=N/N1CCN(Cc2cccc3ccccc23)CC1	?	-6.0%	?	2.1%	-10.7%	13µM*
Cc1ccccc1NC(=O)CN1C(=O)CCn2nc(-c3cccn3C)cc21	-1.8%	.	.	.	.	-5.2%
CC(C)(C)n1nnnc1C(c1cccnc1)N1CCN(c2cccc(C(F)(F)F)c2)CC1 (stereo unspecified)	18.4µM*	-20.7%	-0.6	-6.5%	26.4%	20.6µM*
COCCn1c(C(=O)N2CCCC2)cc2c1C[C@H]1CN(C(=O)c3ccccc3)[C@@](Cc3ccc(F)cc3)(C(=O)OC)[C@@H]21	-13.4%	12.4%	-16.7	1.0%	43.2%	?
O=C(COc1ccc(Br)cc1Cl)NC(=O)NCc1ccccc1	-27.9%	-1.2%	-8.8	-2.9%	?	-5.2%
O=C(COc1ccccc1[N+](=O)[O-])Nc1cccnc1	1.0%	?	-10.9	-6.1%	0.4%	-6.8%
C=CCNCc1ccc(C(=O)NCCCCCCC)cc1[N+](=O)[O-]	?	13.6%	-1.8	.	.	18.4µM*
COc1ccc(OCC(=O)N/N=C\c2ccco2)cc1	-9.8%	18.5%	-24.9	-9.7%	-7.2%	-12.8%
Cc1cc(C)cc(NC(=O)CSc2nc(-c3ccccc3)c3cc(F)ccc3n2)c1	18.4µM*	.	.	.	.	18.4µM*
c1ccc2c(OCCCCN3CCCC3)cccc2c1	?	2.6%	-1.6	4.7%	-19.4%	25.9µM*
CC(C)CCC[C@@H](C)[C@H]1CC[C@H]2[C@@H]3CC[C@@H]4C[C@H](O)CC[C@]4(C)[C@H]3CC[C@]12C	-9.7%	.	.	3.7%	-0.2%	-20.1%
CCOc1ccccc1OCc1nn2c(COc3ccccc3)nnc2s1	15.8µM*	-10.4%	-4.6	-3.4%	21.9%	12.6µM*
O=[N+]([O-])c1ccc(O)c(/C=N/n2c(CO)nc3ccccc32)c1	-13.2%	25.9µM*	0.0	28.8%	-3.8%	-6.7%
COc1ccc(C2CC(c3ccccc3)=NN2C(=O)COC(=O)c2nc3nc(C)cc(C)n3n2)cc1 (stereo unspecified)	-10.7%	11.6%	-16.0	8.6%	39.0%	?
COc1ccccc1-c1nnc(SCC(=O)NNC(=O)c2ccccc2F)n1C	5.6%	21.2%	32.3	.	.	-0.6%
CCN(CC(=O)NCc1ccc(F)cc1)Cc1nc2cc(Cl)ccc2c(=O)[nH]1	-12.8%	-15.8%	-17.8	?	6.6%	?
NC(N)=NC(N)=Nc1cccc(Cl)c1	?	-29.0%	-19.3	-13.6%	5.6%	21.1µM*
